Measurements from the supplement of paper PMC4723716.

System: Plasmodium falciparum NF54 gametocytes
Assay: viability index relative to DMSO control (fraction); higher = less gametocyte killing
Conditions: 12.5 µM, incubation time: 72 h
Procedure, shortened: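 P. falciparum NF54 gametocytes at stages I–V were treated with compound at 12.5 µM for 72 hr at 37°C under low oxygen in serum-containing medium (0.50% gametocytemia, 1.25% hematocrit), then stained with MitoTracker Red CMXRos and imaged in serum-free medium containing 500 nM dye. The viability index is the gametocyte particle count divided by the plate mean of solvent-only wells.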

[1] = gametocyte stage: Stage I viability index
[2] = gametocyte stage: Stage II viability index
[3] = gametocyte stage: Stage III viability index
[4] = gametocyte stage: Stage IV viability index
[5] = gametocyte stage: Stage V viability index

| SMILES | viability index [1] | viability index [2] | viability index [3] | viability index [4] | viability index [5] |
| --- | --- | --- | --- | --- | --- |
| CCOC(=O)c1cnc2c(CC)cccc2c1O | 1.15 | 0.838 | 0.966 | 0.835 | 0.844 |
| O=C(Nc1cccc(-c2nc3ccccc3[nH]2)c1)c1cccc(NC(=O)c2ccco2)c1 | 0.424 | 0.771 | 1.01 | 0.857 | 0.868 |
| COc1cccc(C(=O)NC(c2ccc(C)cc2)c2cc(Cl)c3cccnc3c2O)c1 (stereo not given) | 0.116 | 0.0583 | 0.0814 | 0.247 | 0.039 |
| O=C(NCc1ccco1)C1CCN(S(=O)(=O)c2ccc(Br)cc2)CC1 | 0.938 | 0.983 | 0.99 | 0.824 | 0.945 |
| CN1CCN(c2ccc(Nc3c4ccccc4nc4ccccc34)cc2)CC1 | 0.0453 | 0.0029 | 0.0523 | 0.146 | 0.121 |
| CCOC(=O)c1c(NC(=O)c2ccccc2)sc2c(O)c(CN(CC)CC)ccc12 | 0.0641 | 0.129 | 0.32 | 0.517 | 0.407 |
| O=C(NCCCN1CCC(N2CCCCC2)CC1)C1=Cc2cc(Br)ccc2OC1 | 0.0935 | 0.427 | 0.742 | 0.699 | 0.312 |
| O=C(Nc1ccc(C23CC4CC(CC(c5ccccc5)(C4)C2)C3)cc1)c1cccs1 | 0.939 | 0.824 | 0.986 | 0.744 | 1.14 |
| CCOC(=O)c1cnc2ccc(CC)cc2c1O | 0.377 | 0.505 | 0.734 | 0.733 | 0.846 |
| c1ccc2cc3c(Nc4ccc(N5CCOCC5)cc4)ccnc3cc2c1 | 0.0685 | 0.499 | 0.779 | 1.02 | 1.19 |
| OC(CNCC1CCCO1)Cn1c2ccc(Cl)cc2c2cc(Cl)ccc21 (stereo not given) | 0.0685 | 0.0647 | 0.468 | 0.65 | 0.56 |
| COc1ccc(C(=O)NC(c2ccccc2Cl)c2cc(Cl)c3cccnc3c2O)cc1 (stereo not given) | 0.11 | 0.0824 | 0.167 | 0.241 | 0.221 |
| COc1cc(OC)cc(N2C(=O)N(Cc3ccc(C(C)(C)C)cc3)c3ccccc3S2(=O)=O)c1 | 1.04 | 0.96 | 1 | 0.785 | 0.662 |
| CCCCNCC(O)(c1ccc(Cl)cc1)c1ccc(Cl)cc1 | 0.00663 | 0.0541 | 0.364 | 0.422 | 0.396 |
| O=C(CSc1nccn2nc(-c3ccccc3)cc12)Nc1cc(C(F)(F)F)ccc1Cl | 0.845 | 0.896 | 0.973 | 1.08 | 1.4 |
| COc1ccc(Nc2cc(C)nc(NCc3ccccc3)n2)cc1 | 0.0594 | 0.319 | 0.487 | 0.589 | 0.481 |
| O=C(Nc1ccc(-c2nc3cc(NC(=O)c4ccc(Cl)cc4)ccc3[nH]2)cc1)c1ccc(Cl)cc1 | 0.0481 | 0.00583 | 0.0176 | 0.00316 | 0 |
| CCCCCCOC(=O)C1=C(C)NC(=O)NC1c1ccccc1F (stereo not given) | 0.924 | 0.896 | 1.03 | 1.04 | 1.13 |
| CCOC(=O)C1=C(C)N=c2sc(=Cc3ccccc3O)c(=O)n2C1c1ccc(OC)c2ccccc12 (stereo not given) | 0.0358 | 0.06 | 0.197 | 0.468 | 0.481 |
| Cc1cc(C=C2SC(=Nc3ccccc3)N(C3CCCC3)C2=O)c(C)n1-c1ccc(Cl)cc1 | 1.05 | 1.03 | 1.03 | 0.894 | 0.879 |
| CC1CC(C)CN(C(=O)c2ccc(Cl)cc2Cl)C1 (stereo not given) | 0.95 | 0.871 | 0.962 | 0.951 | 1.01 |

| SMILES | viability index [1] | viability index [2] | viability index [3] | viability index [4] | viability index [5] |
| --- | --- | --- | --- | --- | --- |
| Fc1ccc2[nH]c3c(NCCCN4CCOCC4)ncnc3c2c1 | 0.053 | 0.564 | 0.873 | 0.866 | 0.78 |
| COc1nc(Nc2ccc(C(C)C)cc2)nc(OC)n1 | 1.18 | 0.871 | 0.965 | 1.06 | 0.967 |
| CCc1c(C)c(=N)c2ccccc2n1C | 0.725 | 1.01 | 1.24 | 0.988 | 0.791 |
| c1ccc(C2=Nc3ccccc3N=C(c3ccccc3)c3ccccc32)cc1 | 0.0839 | 0.0541 | 0.0543 | 0.123 | 0.0909 |
| Cc1c(C)n(CC(O)CNC2CCCCC2C)c2ccccc12 (stereo not given) | 0.0939 | 0.217 | 0.644 | 0.766 | 0.923 |
| CC1=C(CC(=O)c2cccc([N+](=O)[O-])c2)C(=O)c2ccccc2C1=O | 0.00612 | 0.00167 | 0.0706 | 0.196 | 0.234 |
| COc1ccc(CCN2C(=O)c3[nH]nc(-c4cc(Cl)c(C)cc4O)c3C2c2ccccc2F)cc1 (stereo not given) | 0.083 | 0.29 | 0.6 | 0.665 | 0.675 |
| CCOc1cccc(C(=O)Nc2ccc(-c3nc4ccccc4[nH]3)cc2)c1 | 0.0751 | 0.574 | 1.1 | 0.894 | 0.637 |
| COc1cccc(O)c1CN1CCC2(CCCN(Cc3ccc(F)cc3)C2)C1 (stereo not given) | 0.0144 | 0.0986 | 0.446 | 0.602 | 0.615 |
| COc1ccc(-c2c(C)nn3c(N)c(C#N)cnc23)cc1OC | 0.0343 | 0.00676 | 0.0325 | 0.0942 | 0.0769 |
| CCCn1c(=N)c(C(=O)NC2CCCCC2)cc2c(=O)n3cccc(C)c3nc21 | 0.45 | 0.612 | 1.06 | 0.981 | 0.805 |
| CCN(CC)CCn1c(=N)n(CC(O)c2ccc(Cl)c(Cl)c2)c2ccccc21 (stereo not given) | 0.00552 | 0.057 | 0.0608 | 0.0851 | 0.121 |
| CCOc1ccc(CCNC(=O)c2cccs2)cc1OCC | 1.14 | 0.896 | 1.1 | 0.884 | 0.593 |
| Cc1ccc(NC(=O)Nc2cccc(Cl)c2)cc1F | 0.64 | 0.599 | 0.832 | 0.827 | 0.582 |
| CCC(C)NCC(O)(c1ccc(Cl)cc1)c1ccc(Cl)cc1 (stereo not given) | 0.0354 | 0.0657 | 0.378 | 0.584 | 0.615 |
| O=C(Nc1ccc(CN2CCOCC2)cc1)c1ccc(-c2ccc(Br)cc2)o1 | 0.141 | 0.543 | 0.926 | 0.787 | 1.16 |
| CC(C)(C)c1ccc2c(c1)CN(Cc1ccc(Cl)cc1)CO2 | 0.12 | 0.192 | 0.385 | 0.633 | 0.442 |
| CN(C)c1ccc(N=Cc2ccc(N3CCOCC3)cc2)cc1 | 0.955 | 0.834 | 0.927 | 1.01 | 0.896 |
| Cc1ccc(-c2cc3c(SCC(=O)Nc4cc(C(F)(F)F)ccc4Cl)nccn3n2)cc1 | 1.03 | 0.896 | 1.11 | 0.921 | 0.791 |
| Nc1ccn(C2O[C@H](CO)[C@@H](O)[C@H]2O)c(=O)n1 (stereo not given in full) | 0.976 | 1.14 | 0.955 | 1.07 | 1.1 |
| c1ccc(Cn2c(N=Nc3c(Nc4ccccc4)ccc4ccccc34)nc3ccccc32)cc1 | 0.00884 | 0.0106 | 0.058 | 0.149 | 0.209 |

| SMILES | viability index [1] | viability index [2] | viability index [3] | viability index [4] | viability index [5] |
| --- | --- | --- | --- | --- | --- |
| CN1c2ccccc2N(C)C1c1ccc2c(c1)OCO2 | 0.952 | 0.862 | 1.05 | 0.964 | 1.03 |
| CCOc1c(Br)cc(C2C(C(=O)OC)=CN(C)C=C2C(=O)OC)cc1OC | 0.344 | 0.243 | 0.353 | 0.38 | 0.649 |
| Cc1ccc(-c2cc3c(nn2)-c2ccccc2C3=O)cc1 | 0.61 | 0.871 | 0.74 | 0.897 | 1.05 |
| COc1ccc(Br)cc1C1Nc2ccc3ccccc3c2C2=C1C(=O)CC(c1ccccc1)C2 (stereo not given) | 0.44 | 0.729 | 0.873 | 0.939 | 1.05 |
| Cc1ccc(N2C(=O)C3C(C2=O)C2(c4ccccc4)C(=O)C3(c3ccccc3)C(c3ccccc3)=C2c2ccccc2)cc1 (stereo not given) | 0.733 | 0.916 | 1.14 | 1.03 | 1.01 |
| COc1cc(C(=O)Nc2nc3c(cc4c5c(cccc53)CC4)s2)cc(OC)c1OC | 0.18 | 0.5 | 1.04 | 0.775 | 0.818 |
| Clc1ccc2c(N3CCCC3)ccnc2c1 | 0.241 | 0.491 | 0.915 | 0.93 | 1.14 |
| COc1cc(-c2nc(-c3ccc(Sc4ccccc4)cc3)c(-c3ccccc3)[nH]2)cc(OC)c1O | 0.0507 | 0.0441 | 0.0529 | 0.0222 | 0.0779 |
| COc1ccc(C2Sc3ccccc3N=C3C2=C(O)c2ccccc23)cc1 (stereo not given) | 0.64 | 0.882 | 0.967 | 1.08 | 0.956 |
| Cc1cc(N2CCN(C3CCCC3)CC2)n2c(nc3ccccc32)c1C#N | 0.833 | 0.875 | 1.15 | 1.02 | 1 |
| FC(F)(F)c1ccc(Nc2nnnc3ccccc23)cc1 | 0.604 | 0.736 | 0.921 | 0.72 | 0.868 |
| CC1CN(C(=O)c2sc3ccccc3c2Cl)CC(C)O1 (stereo not given) | 0.768 | 0.756 | 0.97 | 0.912 | 0.989 |
| COc1ccc(OC)c(C2C3=C(CC(C)(C)CC3=O)N(c3ccc(Cl)c(Cl)c3)C3=C2C(=O)CC(C)(C)C3)c1 | 0.713 | 0.88 | 0.807 | 0.807 | 0.623 |
| COCCn1c(C)nc2ccccc2c1=O | 0.825 | 0.879 | 0.733 | 0.711 | 0.418 |
| CCN(CC)CCNc1ccnc2cc3ccccc3cc12 | 0.0323 | 0.0591 | 0.106 | 0.0475 | 0.039 |
| CCC(O)c1ccc(Br)cc1NC(=O)c1cccc(Cl)c1 (stereo not given) | 0.0243 | 0.196 | 0.598 | 0.729 | 0.582 |
| CCOc1ccccc1CN1CCc2nc3cc(C(C)(C)C)nn3c(O)c2C1 | 0.89 | 0.7 | 0.583 | 0.737 | 0.597 |
| CCCC(c1nnnn1C1CCCCC1)N1CCN(C(=O)c2ccco2)CC1 (stereo not given) | 1.04 | 0.976 | 1.01 | 1.02 | 1.16 |
| Oc1c(C(Nc2ccccn2)c2cccc(Oc3ccccc3)c2)ccc2cccnc12 (stereo not given) | 1.06 | 0.975 | 1.04 | 0.994 | 0.675 |
